Source: PubChem BioAssay (National Center for Advancing Translational Sciences (NCATS))
Sfp inh: inhibitors of Bacillus subtilis Sfp phosphopantetheinyl transferase; Q9F4F7; Biochemical Sfp PPTase activity, qHTS; Potency, µM, for inactives: largest response in the series, negative = inhibition, hits mostly inhibitors; 310,000 tested, 3.5% active; AID 1490;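 note: the enzyme is Sfp with the accession as filed and its product quenches rhodamine fluorescence; 0% = enzyme reaction without inhibitor and -100% = no enzyme wells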
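Fluorescence-quenching assay: 15 nM Sfp-PPTase preincubated 15 min at room temperature with compound, then 5 uM rhodamine-CoA and 12.5 uM BHQ-2-labelled YbbR peptide added. Fluorescence (ex 525/em 598 nm) read at start and after 30 min; difference gives rate.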
G9a inh: blocks human histone lysine methyltransferase G9a | G9a H3K9 monomethylation, AlphaScreen, 2 h | Potency, µM (highest dose often 102 µM), for the others: at the top dose activity, negative = inhibition, hits mostly inhibitors | 350,000 tested, 8.8% active; note: % is set by controls: 0 for no effect and ±100 for the full control effect; nearly all actives have a fitted effect of over 75% in size
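G9a (20 nM) was preincubated 15 min with compound, then reacted 2 h at room temperature with 500 nM biotin-H3K9 peptide and 20 µM SAM. Monomethyl-H3K9 detected by AlphaScreen using anti-H3K9me1 antibody.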
Glioma ERSR ind: ER stress response induction in glioma. Potency, µM, for the others: at the highest dose activation, usual class: activators. U87-MG GRP78 promoter luciferase reporter, 16 h. 420,000 tested, 0.02% active; note: series mostly up to about 76 µM; % of control where 0% means no effect; nearly all actives have a fitted effect of over 35% in size
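ERSR induction read as luciferase luminescence (Bright-Glo, 10 min at room temperature) in stably transfected human U87-MG glioma cells exposed to compounds for 16 h, using GRP78 as sensor.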
ALOX12 inh: ALOX12 (human) lipoxygenase inhibition. AID 1671190. Potency, µM (top dose mostly 108 µM), for inactives: at the top dose activity change, negative = inhibition, hits mostly inhibitors. 580,000 tested, 1.1% active. purified 12hLO, xylenol orange hydroperoxide absorbance; note: % is set by controls: 0 for no effect and ±100 for the full control effect
Target sequence (P18054 whole entry, looked up): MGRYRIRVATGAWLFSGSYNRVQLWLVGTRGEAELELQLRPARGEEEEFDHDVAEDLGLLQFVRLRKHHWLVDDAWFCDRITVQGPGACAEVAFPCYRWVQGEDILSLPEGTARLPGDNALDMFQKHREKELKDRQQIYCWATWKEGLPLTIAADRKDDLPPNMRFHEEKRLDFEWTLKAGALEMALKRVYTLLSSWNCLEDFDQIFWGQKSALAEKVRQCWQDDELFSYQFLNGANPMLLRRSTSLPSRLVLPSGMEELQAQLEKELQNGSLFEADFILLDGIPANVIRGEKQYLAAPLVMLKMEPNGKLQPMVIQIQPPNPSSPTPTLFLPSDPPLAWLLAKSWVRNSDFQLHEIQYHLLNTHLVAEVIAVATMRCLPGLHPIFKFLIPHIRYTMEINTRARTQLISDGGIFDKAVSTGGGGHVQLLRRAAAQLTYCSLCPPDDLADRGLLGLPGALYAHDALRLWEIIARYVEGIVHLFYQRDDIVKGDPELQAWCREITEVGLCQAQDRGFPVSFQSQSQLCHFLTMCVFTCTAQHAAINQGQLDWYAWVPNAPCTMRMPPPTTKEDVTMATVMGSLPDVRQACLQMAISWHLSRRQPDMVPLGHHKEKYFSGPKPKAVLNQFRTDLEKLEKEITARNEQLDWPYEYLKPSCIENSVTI
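Hydroperoxide product was detected by ferrous iron/xylenol orange as the 573 to 405 nm absorbance ratio. Arachidonic acid at 40 uM (final) was turned over for 30 min at room temperature by 150 nM human 12hLO, pH 7.0 Hepes buffer, after 15 min compound preincubation.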
VDR inhibitor: vitamin D3 receptor (human) inhibition; P11473; VDR-SRC2-3 peptide fluorescence polarization, 2 h; Potency, µM, for inactives: max response, negative = inhibition, hits mostly inhibitors; 400,000 tested, 0.93% active; AID 504847; note: % is set by controls: 0 for no effect and ±100 for the full control effect
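Inhibition of the VDR/SRC2-3 peptide interaction is quantified by fluorescence polarization. Compounds (23 nl, pintool) incubate with the reagents for 2 hours at ambient room temperature.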
* hit, by the source's call; ? = inconclusive; nt = not tested or not shown; [ ] = remark or other dose. Shown is part of a subset that was picked to be rich in hits. Calls come from the whole dose curve; as a rule, active = well fitted curve in the direction sought with a large enough effect; inconclusive = small, poorly fitted or top-dose-only effect, or another doubt; inactive = no such curve, though single readings can be large; an effect the other way counts as inactive or inconclusive. Potency is the fitted concentration of half-maximal effect.

SMILES	Sfp inh	G9a inh	Glioma ERSR ind	ALOX12 inh	VDR inhibitor
CS(=O)(=O)/C(C#N)=C\c1cnc(S(=O)(=O)c2ccccc2)s1	3.5µM*	1µM*	nt	nt	nt
CC1CCN(S(=O)(=O)N2CCCC(C(=O)NCc3ccc(F)cc3)C2)CC1 (centres undefined)	5%	13%	-5%	6%	79µM*
Cc1ccc(OCC(=O)Nc2cc(C(=O)O)cc(C(=O)O)c2)cc1C	?	?	-3%	-2%	18µM*
NCCOc1ccc2c(c1)CCC2	nt	nt	nt	19%	nt
CC(C)n1c(C2CC(=O)N(c3cccc(C(F)(F)F)c3)C2)nc2ccccc21 (centres undefined)	nt	nt	nt	8%	nt
CC(C)n1cnc2cc(NCc3ccccc3O)ccc21	-2%	nt	5%	12%	-1%
Cc1cc(C)n(-c2nc(-c3ccccc3)cs2)n1	-6%	120%	4%	-20%	2%
CCC1=C/C(=C/N(C)c2ccccc2)C(=O)S1	50µM*	25µM*	7%	?	?
Cc1cccn2c(=O)c(/C=C(\C#N)c3nc4ccccc4s3)c(Oc3ccc(Br)cc3)nc12	nt	?	-2%	?	79µM*
O=C(CSc1nc2ccccc2c(=O)n1Cc1ccc(Cl)cc1)NCc1cccs1	-2%	7%[59 µM]	-4%	3%	7%
Cc1c(C(=O)N(Cc2nnc(-c3ccccc3Cl)o2)C2CC2)oc2ccccc12	nt	30%[12.7 µM]	1%	11%	10%
CN1CCN(C(=O)c2ccc(NS(=O)(=O)c3cccc([N+](=O)[O-])c3)cc2)CC1	nt	45µM*	4%	-17%	3%
CCC(C)c1ccccc1NC(=O)C(C)N(C)Cc1cccc(OC)c1 (centres undefined)	50µM*	10µM*	-2%	-22%	9%
Cc1ccc(C(NC(=O)N2CCN(C)CC2)C(Cl)(Cl)Cl)cc1F (centres undefined)	nt	nt	nt	-27%	nt
CCOc1ccc(NC(=O)Cn2nnc(-c3ccc(C(N)=O)cc3)n2)cc1S(=O)(=O)N1CCCC1	nt	79µM*	-1%	-7%	-18%
O=C(COc1ccc2c(=O)c(-c3ccc(Cl)cc3)coc2c1)Nc1ccccc1	nt	nt	nt	-1%	nt
CSc1nnc(N2C(=O)C(O)=C(C(=O)c3ccco3)C2c2ccccc2F)s1 (centres undefined)	-17%	11%[0.0925 µM]	1%	?	-14%
N#Cc1nc(-c2ccc(COc3ccccc3)o2)oc1N1CCCCC1	nt	4.5µM*	2%	9%	5%
Nc1nc(CN2CCN(C(c3ccccc3)c3ccccc3)CC2)nc(Nc2ccccc2)n1	-7%	45µM*	-6%	?	-7%
Cc1cccc(C)c1OCC(O)CN1CCN(c2ccccc2)CC1 (centres undefined)	8%	71µM*	-3%	255%	10%
CC1(C(=O)NC2COC2)CN(Cc2ccccc2)Cc2ccc(Nc3ccccc3)nc21 (centres undefined)	nt	nt	nt	-9%[176 µM]	nt
CCN(CC)CCNc1ncnc2c1sc1nc(N3CCOCC3)c3c(c12)CCCC3	4%	35µM*	-4%	-15%	2%
O=C(COC(=O)c1ccco1)Nc1ccccc1[N+](=O)[O-]	20%	-4%	-3%	2%	-21%
Cc1ccc(-c2nnn(CC(=O)N(CCCO)C(C(=O)NC3CCCC3)c3ccc(Cl)cc3)n2)o1 (centres undefined)	15%	?	-2%	0%	-7%
Cc1ccccc1NC(=O)CN(Cc1ccc2c(c1)OCO2)C1CCCC1	nt	nt	nt	-5%	nt
SMILES	Sfp inh	G9a inh	Glioma ERSR ind	ALOX12 inh	VDR inhibitor
COc1cccc(CNS(=O)(=O)c2ccc(-c3ccc(=O)[nH]n3)o2)c1	nt	nt	nt	-2%	nt
Cc1cc(NC(=O)CCCS(=O)(=O)c2nc(-c3cccs3)cc(C(F)(F)F)n2)no1	-20%	50µM*	-15%	-23%	18µM*
Cc1ccc(-c2nnn(CC(=O)N(CCO)C(C(=O)NC3CCCCC3)c3ccncc3)n2)o1 (centres undefined)	2%	45µM*	-1%	1%	-17%
CCC(=O)NC(c1ccc(C)cc1)c1ccc2cccnc2c1O (centres undefined)	18%	20%	-5%	-4%	14%
N#Cc1c(NC(=S)NC(=O)c2ccccc2)sc2c1CCC2	22µM*	2.8µM*	3%	?	?
Cc1c(C(=O)N2CCC(C(=O)Nc3ccc4c(c3)OCO4)CC2)oc2ccccc12	nt	nt	nt	16%	nt
Cc1cc2oc(=O)cc(CN3CCCCC3)c2cc1Cl	nt	nt	-2%	?	nt
COC(=O)C1(C(=O)OC)CCC(=O)CC1c1ccccc1 (centres undefined)	nt	nt	nt	7%	nt
O=C(NNC(=S)NC(=O)c1ccccc1)c1ccc(O)cc1	-4%	13µM*	0%	?	3%
